Among the data in PubChem BioAssay are composite z-score and z-score values, retold here.

Active and inactive are the calls of the source. Unless noted, no rule for the calls is given here.

The subject of experiment [1] is XIP peptide (Xip251-270) binding. The experiment can be described thus: XIP fragment 251-270 binding compounds – biochemical, small-molecule microarray, fluorescence 635/667 nm, 0.1 µg/mL protein, primary screen (AID 1182). The settings on record: fluorescent protein binding, 635 nm, higher = more signal, called active from +8 up or from −8 down.
The next experiment has as its system XIP peptide (Xip251-270). The experiment can be described thus: compounds binding XIP fragment 251-270 – biochemical, small-molecule microarray, fluorescence 635/667 nm, 0.5 µg/mL protein, primary screen (AID 1183). The settings on record: fluorescence 635 nm, higher = more signal.
Experiment [2] in a line: blood-stage malaria parasite viability loss – strain 3D7, DAPI fluorescence, 100 nL, primary screen (AID 1184).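 Also: parasites grown inside human red blood cells in medium with human serum.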 Particulars: P. falciparum 3D7 growth, 3 d, higher = more signal.
The target of experiment [3] is Homeobox protein Hox-A13 (Mus musculus) (UniProt Q62424). The experiment can be described thus: disruptors of Hoxa13 oligonucleotide interaction – biochemical, fluorescence polarization, labeled oligonucleotide, primary screen (AID 1185). The settings on record: Hoxa13:DNA binding, 15 min, higher = more signal, called active from +8 up or from −8 down.
Homeobox protein Hox-A13 (Mus musculus), sequence (Q62424 whole entry, looked up): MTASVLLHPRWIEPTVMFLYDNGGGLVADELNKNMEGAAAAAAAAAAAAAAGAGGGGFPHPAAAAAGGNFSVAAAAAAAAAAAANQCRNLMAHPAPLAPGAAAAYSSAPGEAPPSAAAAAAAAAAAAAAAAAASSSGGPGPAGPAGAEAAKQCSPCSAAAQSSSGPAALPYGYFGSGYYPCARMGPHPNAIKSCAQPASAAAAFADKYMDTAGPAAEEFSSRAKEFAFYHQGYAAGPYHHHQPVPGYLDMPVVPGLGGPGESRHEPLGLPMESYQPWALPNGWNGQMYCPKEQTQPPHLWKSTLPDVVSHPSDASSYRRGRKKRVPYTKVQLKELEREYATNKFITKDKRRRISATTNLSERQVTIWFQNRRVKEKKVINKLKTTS
Experiment [4] is described as follows: blockers of DNA damage checkpoint Chk1 activation – imaging, HeLa, hydroxyurea, phospho-Chk1 antibody, percent positive cells, primary screen (AID 1186). Particulars: hydroxyurea-induced phospho-Chk1 immunofluorescence imaging, higher = more signal.
A short description of experiment [5]: blockers of DNA damage checkpoint Chk1 activation – imaging, HeLa, hydroxyurea, phospho-Chk1 nuclear intensity, primary screen (AID 1187). The settings on record: hydroxyurea-induced phospho-Chk1 immunofluorescence imaging, higher = more signal.

With `C=C(CCCC)C(=O)CC[C@@H](OC(C)=O)c1ccccc1OCCO`, the composite z-score in experiment [1] is 0.144 (inactive); in the experiment on XIP peptide (Xip251-270), -1.02. For the same molecule, the z-score in experiment [2] was -1.77; in experiment [3] it was -4.53 (inactive); in experiment [4] it was -0.21 (inactive); in experiment [5] it was -0.223 (inactive).
As to `N#Cc1ccc(NN2C(C(O)CCc3ccccc3)C=CC3C(=O)N(c4ccccc4)C(=O)C32)cc1` (centres undefined), the composite z-score in experiment [1] was 1.15 (inactive); with XIP peptide (Xip251-270) it was -0.279. Besides, the z-score is 0.484 in experiment [2], -4.3 (inactive) in experiment [3], -0.13 (inactive) in experiment [4] and -0.424 (inactive) in experiment [5].
In the case of `COc1ccc(C(=O)Nc2ccc(CN3C(=O)[C@]4(O[C@H](CCn5cc(CCO)nn5)[C@@H]([Si](C)(C)c5ccc(OC)cc5)[C@@H]4C)c4ccccc43)cc2)cc1`, the results for the composite z-score (in experiment [1]; in the experiment with XIP peptide (Xip251-270)) were -0.154 (inactive) and 0.621, respectively. Besides, the z-score in experiment [2] was -2.78; in experiment [3], -3.55 (inactive); in experiment [4] it was 0.188 (inactive); in experiment [5], 0.686 (inactive).
In the case of `CCCCCCc1nc(-c2cc(C)c(OC)c(C)c2)cc2c1[Si](C(C)C)(C(C)C)O[C@H]2c1ccccc1`, the composite z-score in experiment [1] is -0.408 (inactive); with XIP peptide (Xip251-270), -0.461. Also, the z-score in experiment [2] is -0.753; in experiment [3], -1.91 (inactive); in experiment [4] it was 0.0883 (inactive); in experiment [5], -0.242 (inactive).
Consider `COCC(=C=CC[C@H](O)c1ccc(OCCO)cc1)C[C@H](O)c1ccccn1`, for which the composite z-score is 0.495 (inactive) in experiment [1] and -0.246 with XIP peptide (Xip251-270). Besides, the z-score was -1.14 in experiment [2], -5.63 (inactive) in experiment [3], -0.215 (inactive) in experiment [4] and -0.0412 (inactive) in experiment [5].
`O=C1O[C@H](c2ccccc2)[C@H](c2ccccc2)N2[C@H]1[C@@H](C(=O)Nc1nc3ccccc3s1)[C@]1(C(=O)Nc3ccc(C#CC4(O)CCCCCC4)cc31)[C@H]2c1ccc(O)cc1`: the composite z-score in experiment [1] is 2.76 (inactive); with XIP peptide (Xip251-270), 0.844. Also, the z-score in experiment [2] was -0.416; in experiment [3], -1.04 (inactive); in experiment [4], 0.313 (inactive); in experiment [5], 0.634 (inactive).
Turning to `C=CC(=O)O[C@@H](Cc1ccccc1)[C@H]1C2C=CCCC=C2CN1Cc1cccc(Cl)c1` (some centres undefined), the composite z-score was -0.244 (inactive) in experiment [1] and -2.01 with XIP peptide (Xip251-270). Besides, the z-score in experiment [2] was -0.0093; in experiment [3] it was -3.7 (inactive); in experiment [4], 0.171 (inactive); in experiment [5], 0.304 (inactive).
With `O=C1O[C@@H](c2ccccc2)[C@@H](c2ccccc2)N2[C@@H](c3ccc(O)cc3)[C@]3(C(=O)Nc4ccc(C#CC5(O)CCCCCC5)cc43)[C@@H](C(=O)Nc3nc4ccccc4s3)[C@H]12`, the results for the composite z-score (in experiment [1]; in the experiment on XIP peptide (Xip251-270)) were 1.8 (inactive) and 0.756, respectively. The z-score was -0.697 in experiment [2], -0.586 (inactive) in experiment [3], -0.44 (inactive) in experiment [4] and -0.169 (inactive) in experiment [5].
Take `C=CC[C@]1(C(=O)NCC(O)CO)N=C(c2ccc(OCCCO)cc2)O[C@H]1c1ccccc1` (some centres undefined): the composite z-score in experiment [1] was 0.654 (inactive); in the experiment with XIP peptide (Xip251-270), 0.124. Besides, the z-score in experiment [2] is -0.851; in experiment [3] it was -5.04 (inactive); in experiment [4], -0.147 (inactive); in experiment [5] it was -0.0911 (inactive).
As for `CC(C)[Si]1(C(C)C)OCc2cc(C3CC3)nc(-c3ccccc3)c21`, the composite z-score was 0.119 (inactive) in experiment [1] and 0.939 with XIP peptide (Xip251-270). Besides, the z-score was -1.16 in experiment [2], -0.631 (inactive) in experiment [3], -0.37 (inactive) in experiment [4] and -0.0248 (inactive) in experiment [5].
As for `Cc1ccc(N2C(=O)c3ccccc3[C@@H](C(=O)NCC(F)(F)F)[C@@H]2c2ccc(CO)cc2)nc1`, the results for the composite z-score (in experiment [1]; with XIP peptide (Xip251-270)) were -0.118 (inactive) and -0.138, respectively. Besides, the z-score in experiment [2] is -0.0188; in experiment [3] it was -0.71 (inactive); in experiment [4] it was -0.0128 (inactive); in experiment [5], 0.171 (inactive).
As for `C=CCNC(=O)[C@H]1[C@@H]2C(=O)O[C@@H](c3ccccc3)[C@@H](c3ccccc3)N2[C@@H](c2ccccc2OCCO)[C@]12C(=O)N(C(=O)OCCOC)c1ccc(C#CCNC(N)=O)cc12`, the composite z-score in experiment [1] is 0.854 (inactive); with XIP peptide (Xip251-270) it was 0.822. In addition, the z-score was -1.87 in experiment [2], -1.33 (inactive) in experiment [3], -0.267 (inactive) in experiment [4] and -0.261 (inactive) in experiment [5].
As for `C=CC[C@]1(C(=O)N2CCCCC2)N=C(c2ccc(OCCCO)cc2)O[C@H]1c1ccccc1N=[N+]=[N-]`, the composite z-score in experiment [1] was 1.01 (inactive); with XIP peptide (Xip251-270) it was 0.851. Besides, the z-score in experiment [2] was -2.21; in experiment [3], -3.92 (inactive); in experiment [4], -0.135 (inactive); in experiment [5] it was 0.224 (inactive).
On to `COCCOC(=O)N1C(=O)[C@@]2(c3cc(C#CC4=CCCCC4)ccc31)[C@H](c1ccc(O)cc1)N1[C@H](c3ccccc3)[C@H](c3ccccc3)OC(=O)[C@H]1[C@@H]2C(=O)N1CCCCCCC1`, for which the composite z-score was 0.505 (inactive) in experiment [1] and 0.678 in the experiment on XIP peptide (Xip251-270). Further, the z-score in experiment [2] is -1.66; in experiment [3] it was 2.08 (inactive); in experiment [4], -0.104 (inactive); in experiment [5] it was 0.0587 (inactive).
